The values below come from PubChem BioAssay (Tox21).

“And” between values parts separate entries of the source, which are not always exact repeats. Identical values can stand only once. Results filed as inconclusive are left out. Where a call stands in place of a potency, no number is given. A number with no mark means an inactive call. The source made the active and inactive calls. The call rests on the fitted dose curve; in most records, active means well fitted curve in the direction sought with a large enough effect in the repeat runs; inconclusive means weak or mixed curves; inactive means no such curve, though single readings can be large; an effect the other way counts as inactive or inconclusive.
Potency means the concentration at half of the fitted maximal effect.

The nature of the first test: Human pregnane X receptor (PXR) small molecule agonists, qHTS cell viability counter screen (AID 1346977). Further: nearly all actives have a fitted effect of over 50% in size. The conditions noted are these: PXR-Luc HepG2 viability, CellTiter-Fluor, 24 h; series mostly up to 92.4 µM. The method in brief: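 Measures live-cell protease fluorescence (CellTiter-Fluor) in PXR-Luc HepG2 cells treated 24hr with compounds at 37C. Cells had 5hr to attach before pin transfer of DMSO solutions.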
As for `CN(C)C(=S)S`, the Potency was 15.8 µM (active) and 12.1 µM (active) and 15.4 µM (active).
Consider `CC(=O)[O-].CC(=O)[O-].O.O.[Cd+2]`, for which the Potency was 8.51 µM (active).
Still for that read-out and setting: as for `O=[N+]([O-])O.O=[N+]([O-])O.[Cd]`, the figure is 5.45 µM (active); as for `COc1cccc(C(=O)CCN[C@@H](C)[C@H](O)c2ccccc2)c1`, 29.8 µM (active).
`CC(=O)[O-].CC(=O)[O-].[Hg+2]`: the Potency is 6.11 µM (active).
Same read-out and setting: as for `CC(C)C1CCC(Cc2ccc(Cl)cc2)C1(O)Cn1cncn1` (centres undefined), the figure is 48.1 µM (active); as for `O=C/C(Cl)=C(/Cl)C(=O)O`, “inactive”.
As to `CC(c1ccc(O)cc1)c1ccc(O)cc1`, the Potency result is “inactive”.
On the same count and under the same terms, as for `CC(=O)Nc1ccc2c(c1)Cc1ccccc1-2`, the entry is “inactive”; as for `ClC1=C(Cl)[C@]2(Cl)[C@@H]3[C@@H](Cl)[C@H](Cl)C[C@@H]3[C@@]1(Cl)C2(Cl)Cl`, “inactive”.
With `C[C@]12Cc3nonc3C[C@@H]1CC[C@@H]1[C@@H]2CC[C@@]2(C)[C@H]1CC[C@]2(C)O`, the Potency entry was “inactive”.
For the compound `[Cd+2].[Cl-].[Cl-]`, the Potency was 794 nM (active) and 344 nM (active).
Take `O=c1[nH]c2ccccc2n1C1CCN(CCCC(c2ccc(F)cc2)c2ccc(F)cc2)CC1`: the Potency is 21.7 µM (active) and 26.6 µM (active).
As for `CN(C)C(=S)[S-].CN(C)C(=S)[S-].[Cu+2]`, the Potency is 5.92 µM (active).
The same measure, in the same setting: the entry for `CC(Cl)CN(C)C` (centres undefined) is “inactive”; for `CCCCCCCCCCCCCCCCCCn1cc[n+](C)c1` it is 8.58 µM (active); for `CCCN(CCC)c1c([N+](=O)[O-])cc(S(N)(=O)=O)cc1[N+](=O)[O-]` it is 50.1 µM (active).
On the same count and under the same terms, as for `COc1cc(N)c(Cl)cc1C(=O)NC1CN2CCC1CC2` (centres undefined), the entry is “inactive”; as for `CN(C)C1CSSSC1`, “inactive”.
Consider `FC(F)(F)c1cccc(C2=CCN(CCc3ccc4ccccc4c3)CC2)c1`, for which the Potency entry was “inactive”.
Still for that read-out and setting: as for `CCOP(=S)(OCC)SCS(=O)(=O)CC`, the entry is “inactive”; as for `c1ccc(OCC2CO2)cc1` (centres undefined), “inactive”; as for `CCCSP(=O)(OCC)SCCC`, “inactive”.
The same measure, in the same setting: the entry for `BrC(Br)C(Br)(Br)Br` is “inactive”.
Take `N#Cc1ccccc1Cl`: the Potency entry is “inactive”.
Same read-out and setting: as for `O=C(NC(=O)c1c(F)cccc1F)Nc1cc(Cl)c(OC(F)(F)C(F)F)c(Cl)c1`, the entry is “inactive”.
Consider `BrC(Br)Br`, for which the Potency result was “inactive”.
The same measure, in the same setting: the figure for `CC(C)CC(C)Nc1ccc(Nc2ccccc2)cc1` (centres undefined) is 53.5 µM (active).
Same read-out and setting: as for `Clc1ccc(C(c2ccc(Cl)cc2)C(Cl)(Cl)Cl)cc1`, the entry is “inactive”.
Still for that read-out and setting: the figure for `O=C(CCl)C(Cl)Cl` is 15.5 µM (active).
With `CC[C@H](C)[C@H]1O[C@]2(C=C[C@@H]1C)C[C@@H]1C[C@@H](C/C=C(\C)[C@@H](O[C@H]3C[C@H](OC)[C@@H](O[C@H]4C[C@H](OC)[C@@H](O)[C@H](C)O4)[C@H](C)O3)[C@@H](C)/C=C/C=C3\CO[C@@H]4[C@H](O)C(C)=C[C@@H](C(=O)O1)[C@]34O)O2`, the Potency was 16.1 µM (active).
On the same count and under the same terms, the entry for `COCC(=O)N(c1c(C)cccc1C)[C@H](C)C(=O)OC` is “inactive”; for `CCCCCCCCCCCCCCCC[n+]1ccccc1` it is 30.6 µM (active) [middle of 4 runs]; for `CCCCCCCCc1ccc(O)cc1` it is 54.8 µM (active).
Turning to `[Hg+2].[I-].[I-]`, the Potency is 48.6 µM (active).
Regarding `Brc1c(Br)c(Br)c(Oc2c(Br)c(Br)c(Br)c(Br)c2Br)c(Br)c1Br`, the activity change, negative = cytotoxicity was 1.58% [at 19 µM].
Take `NC(=O)c1ccc(N)nc1`: the Potency entry was “inactive”.

A short description of another test: Caspase-3/7 induction in HepG2 cells by small molecules, qHTS assay (AID 1346978). Further: nearly all actives have a fitted effect of over 15% in size. The conditions noted are these: HepG2 caspase-3/7 activation, Caspase-Glo luminescence, 17 h; series mostly up to 92.4 µM. An outline of the steps: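 Wild-type HepG2 cells, 2,000/well, settled 5 hr at 37 C and 5% CO2, then compound-treated for 17 hr; caspase-3/7 activity read by luminescent Caspase-Glo 3/7 after 30 min at room temperature.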
In general terms: qHTS replaces the single test concentration by a dilution series.
For `CN(C)C(=S)S`, the Potency is 19.7 µM (active) and 17.2 µM (active).
Still for that read-out and setting: as for `CC(=O)[O-].CC(=O)[O-].O.O.[Cd+2]`, the entry is “inactive”; as for `O=[N+]([O-])O.O=[N+]([O-])O.[Cd]`, “inactive”; as for `COc1cccc(C(=O)CCN[C@@H](C)[C@H](O)c2ccccc2)c1`, “inactive”.
On to `CC(=O)[O-].CC(=O)[O-].[Hg+2]`, for which the Potency result is “inactive”.
With `CC(C)C1CCC(Cc2ccc(Cl)cc2)C1(O)Cn1cncn1` (centres undefined), the Potency was 67.9 µM (active).
Same read-out and setting: as for `O=C/C(Cl)=C(/Cl)C(=O)O`, the entry is “inactive”.
As for `CC(c1ccc(O)cc1)c1ccc(O)cc1`, the Potency entry was “inactive”.
The same measure, in the same setting: as for `CC(=O)Nc1ccc2c(c1)Cc1ccccc1-2`, the entry is “inactive”; as for `ClC1=C(Cl)[C@]2(Cl)[C@@H]3[C@@H](Cl)[C@H](Cl)C[C@@H]3[C@@]1(Cl)C2(Cl)Cl`, “inactive”.
For `C[C@]12Cc3nonc3C[C@@H]1CC[C@@H]1[C@@H]2CC[C@@]2(C)[C@H]1CC[C@]2(C)O`, the Potency entry was “inactive”.
The same measure, in the same setting: as for `[Cd+2].[Cl-].[Cl-]`, the entry is “inactive”.
In the case of `O=c1[nH]c2ccccc2n1C1CCN(CCCC(c2ccc(F)cc2)c2ccc(F)cc2)CC1`, the Potency was 61.1 µM (active).
As for `CN(C)C(=S)[S-].CN(C)C(=S)[S-].[Cu+2]`, the caspase activation is -18.7% [at 19 µM].
For `CC(Cl)CN(C)C` (centres undefined), the Potency result is “inactive”.
The same measure, in the same setting: as for `CCCCCCCCCCCCCCCCCCn1cc[n+](C)c1`, the entry is “inactive”.
The same measure, in the same setting: as for `CCCN(CCC)c1c([N+](=O)[O-])cc(S(N)(=O)=O)cc1[N+](=O)[O-]`, the figure is 57.2 µM (active); as for `COc1cc(N)c(Cl)cc1C(=O)NC1CN2CCC1CC2` (centres undefined), “inactive”.
On the same count and under the same terms, as for `CN(C)C1CSSSC1`, the entry is “inactive”.
On to `FC(F)(F)c1cccc(C2=CCN(CCc3ccc4ccccc4c3)CC2)c1`, for which the Potency entry was “inactive”.
On the same count and under the same terms, as for `CCOP(=S)(OCC)SCS(=O)(=O)CC`, the entry is “inactive”; as for `c1ccc(OCC2CO2)cc1` (centres undefined), “inactive”; as for `CCCSP(=O)(OCC)SCCC`, “inactive”.
On the same count and under the same terms, as for `BrC(Br)C(Br)(Br)Br`, the entry is “inactive”; as for `N#Cc1ccccc1Cl`, “inactive”.
On the same count and under the same terms, the entry for `O=C(NC(=O)c1c(F)cccc1F)Nc1cc(Cl)c(OC(F)(F)C(F)F)c(Cl)c1` is “inactive”; for `BrC(Br)Br` it is “inactive”.
Consider `CC(C)CC(C)Nc1ccc(Nc2ccccc2)cc1` (centres undefined), for which the Potency entry was “inactive”.
The same measure, in the same setting: the entry for `Clc1ccc(C(c2ccc(Cl)cc2)C(Cl)(Cl)Cl)cc1` is “inactive”.
Same read-out and setting: the entry for `O=C(CCl)C(Cl)Cl` is “inactive”.
Same read-out and setting: the figure for `CC[C@H](C)[C@H]1O[C@]2(C=C[C@@H]1C)C[C@@H]1C[C@@H](C/C=C(\C)[C@@H](O[C@H]3C[C@H](OC)[C@@H](O[C@H]4C[C@H](OC)[C@@H](O)[C@H](C)O4)[C@H](C)O3)[C@@H](C)/C=C/C=C3\CO[C@@H]4[C@H](O)C(C)=C[C@@H](C(=O)O1)[C@]34O)O2` is 32.2 µM (active); for `COCC(=O)N(c1c(C)cccc1C)[C@H](C)C(=O)OC` it is “inactive”; for `CCCCCCCCCCCCCCCC[n+]1ccccc1` it is “inactive”.
Regarding `CCCCCCCCc1ccc(O)cc1`, the Potency is 43.5 µM (active).
Same read-out and setting: the entry for `[Hg+2].[I-].[I-]` is “inactive”.
Turning to `Brc1c(Br)c(Br)c(Oc2c(Br)c(Br)c(Br)c(Br)c2Br)c(Br)c1Br`, the caspase activation was -0.566% [at 19 µM].
Take `NC(=O)c1ccc(N)nc1`: the Potency result is “inactive”.
